From the supplement of paper PMC12669032

system: Roseburia intestinalis; assay: growth AUC relative to DMSO control (median of replicates) (fraction); higher = more growth (less inhibition), active = hit call of the paper; details: 20 µM; 24 h
In short: (§1)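 Gut bacterial monocultures were grown anaerobically at 37 °C in mGAM, starting at OD600 0.05, with 20 µM compound (1% DMSO) in round-bottom 96-well plates under pierced gas-permeable seals. OD600 was read hourly for 24 h. Area under the growth curve (minimum OD set to 0) was normalised to the plate median of DMSO controls, or to row and column medians on the industrial chemical plate. The value is the median of three biological replicates grown on separate days.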

Growth AUC, active:
O.O=C(Nc1ccc(Cl)c(Cl)c1)Nc1cc(Cl)ccc1Oc1ccc(Cl)cc1S(=O)(=O)[O-].[Na+] 0.792

Growth AUC, inactive:
COc1nc(N)nc(NC(C)(C)C)n1 0.943
c1cc2ccc3ccc4ccc5cccc6c(c1)c2c3c4c56 1.02
CC(C)(C)[C@@H](O)[C@@H](Cc1ccc(Cl)cc1)n1cncn1 (mixture of isomers) 0.963
COc1nc(OC)nc(C(=O)c2cccc(F)c2N(C)S(=O)(=O)C(F)F)n1 1.01
CCSC(=O)N(CC(C)C)CC(C)C 1.01
CP(=O)(O)CCC(=O)O 1.03
C/C=C/C=C/CCCCCCCO 1
CCc1cccc(C)c1N(C(=O)CS(=O)(=O)[O-])C(C)COC.[Na+] (stereo not drawn) 0.925
COC(=O)CSc1cc(N=c2sc(=O)n3n2CCCC3)c(F)cc1Cl 0.971
CN(C)C(N)=O 0.996
COC(=O)c1ccc(CNS(C)(=O)=O)cc1S(=O)(=O)NC(=O)Nc1nc(OC)cc(OC)n1 0.973
Br[C@@H]1CC[C@@H](Br)[C@@H](Br)CC[C@@H](Br)[C@@H](Br)CC[C@H]1Br 1
COC(=O)Nc1ccc(Cl)c(Cl)c1 1
O=C(Nc1ccc(O)cc1-c1ccc(Cl)cc1)c1cccnc1Cl 1.02
O=S(=O)(Oc1ccc(Cl)cc1Cl)c1ccccc1 0.974
O=C=NC1CCC(CC2CCC(N=C=O)CC2)CC1 (stereo not drawn) 1.06
NC(=S)Nc1cccc2ccccc12 0.917
C=CCc1ccc(O)c(OC)c1 0.937
CCc1cccc(C)c1NC(C)C(=O)O (racemic) 1.04
CCOC(=O)c1nc(C(Cl)(Cl)Cl)n(-c2ccc(Cl)cc2Cl)n1 0.949
O=c1cc(Cl)[nH]nc1-c1ccccc1 0.977
Cc1cc(C)c(C2=C(O)C3(CCCC3)OC2=O)c(C)c1 1.02
CCOC(=O)Cc1[nH]nc2ccc(Cl)cc12 1.14
Cc1cccc(C)c1N(CC(=O)O)C(=O)CS(=O)(=O)[O-].[Na+] 0.979
CC1COc2ccccc2N1C(=O)C(Cl)Cl (stereo not drawn) 0.92
Cc1cc(CC(C)CC(C)(C)C)n(O)c(=O)c1.NCCO (stereo not drawn) 0.995
COCCOc1ccccc1S(=O)(=O)NC(=O)Nc1nc(OC)nc(OC)n1 0.907
CNc1nc(NC(C)C)nc(SC)n1 0.995
COC(=O)c1c(Cl)nn(C)c1S(=O)(=O)NC(=O)Nc1nc(OC)cc(OC)n1 1.04
Clc1ccc(Sc2cc(Cl)c(Cl)cc2Cl)cc1 0.937
CN(C)C(=O)NC1CCCCCCC1 1.08
CCOC(=O)/C(Cl)=C/c1cc(N2C(=O)C3=C(CCCC3)C2=O)ccc1Cl 0.981
NC1=C(Cl)C(=O)c2ccccc2C1=O 0.963
CCCCOC(=O)[C@@H](C)Oc1ccc(Oc2ccc(C(F)(F)F)cn2)cc1 0.973
CC(C)COC(=O)COc1cc(Cl)c(Cl)cc1Cl 1.01
CC(C)Nc1nc(N)nc(Cl)n1 1.06
CNC(=O)/C(=N/OC)c1ccccc1COc1cc(C(=O)O)ccc1C 0.996
CC1(C)C(=O)Oc2ccc(OS(C)(=O)=O)cc21 1.02

system: Streptococcus salivarius; assay: as above; details: 20 µM; 24 h
In short: as §1

Growth AUC, inactive:
COc1nc(N)nc(NC(C)(C)C)n1 1.03
c1cc2ccc3ccc4ccc5cccc6c(c1)c2c3c4c56 1.02
CC(C)(C)[C@@H](O)[C@@H](Cc1ccc(Cl)cc1)n1cncn1 (mixture of isomers) 0.95
COc1nc(OC)nc(C(=O)c2cccc(F)c2N(C)S(=O)(=O)C(F)F)n1 1.02
CCSC(=O)N(CC(C)C)CC(C)C 0.997
CP(=O)(O)CCC(=O)O 0.987
C/C=C/C=C/CCCCCCCO 0.994
CCc1cccc(C)c1N(C(=O)CS(=O)(=O)[O-])C(C)COC.[Na+] (stereo not drawn) 0.878
COC(=O)CSc1cc(N=c2sc(=O)n3n2CCCC3)c(F)cc1Cl 0.946
CN(C)C(N)=O 1.02
COC(=O)c1ccc(CNS(C)(=O)=O)cc1S(=O)(=O)NC(=O)Nc1nc(OC)cc(OC)n1 1.07
COC(=O)Nc1ccc(Cl)c(Cl)c1 0.918
O=C(Nc1ccc(O)cc1-c1ccc(Cl)cc1)c1cccnc1Cl 1.03
O=S(=O)(Oc1ccc(Cl)cc1Cl)c1ccccc1 1.03
O=C=NC1CCC(CC2CCC(N=C=O)CC2)CC1 (stereo not drawn) 1.01
NC(=S)Nc1cccc2ccccc12 0.886
C=CCc1ccc(O)c(OC)c1 0.975
CCc1cccc(C)c1NC(C)C(=O)O (racemic) 1.02
CCOC(=O)c1nc(C(Cl)(Cl)Cl)n(-c2ccc(Cl)cc2Cl)n1 0.992
O=c1cc(Cl)[nH]nc1-c1ccccc1 1.03
Cc1cc(C)c(C2=C(O)C3(CCCC3)OC2=O)c(C)c1 0.985
CCOC(=O)Cc1[nH]nc2ccc(Cl)cc12 1
Cc1cccc(C)c1N(CC(=O)O)C(=O)CS(=O)(=O)[O-].[Na+] 0.972
CC1COc2ccccc2N1C(=O)C(Cl)Cl (stereo not drawn) 0.944
Cc1cc(CC(C)CC(C)(C)C)n(O)c(=O)c1.NCCO (stereo not drawn) 1.02
COCCOc1ccccc1S(=O)(=O)NC(=O)Nc1nc(OC)nc(OC)n1 0.98
CNc1nc(NC(C)C)nc(SC)n1 0.975
COC(=O)c1c(Cl)nn(C)c1S(=O)(=O)NC(=O)Nc1nc(OC)cc(OC)n1 1.05
Clc1ccc(Sc2cc(Cl)c(Cl)cc2Cl)cc1 0.933
CN(C)C(=O)NC1CCCCCCC1 1.05
CCOC(=O)/C(Cl)=C/c1cc(N2C(=O)C3=C(CCCC3)C2=O)ccc1Cl 0.96
NC1=C(Cl)C(=O)c2ccccc2C1=O 1
CCCCOC(=O)[C@@H](C)Oc1ccc(Oc2ccc(C(F)(F)F)cn2)cc1 0.969
CC(C)COC(=O)COc1cc(Cl)c(Cl)cc1Cl 0.958
CC(C)Nc1nc(N)nc(Cl)n1 0.988
CNC(=O)/C(=N/OC)c1ccccc1COc1cc(C(=O)O)ccc1C 0.995
CC1(C)C(=O)Oc2ccc(OS(C)(=O)=O)cc21 1.02

Growth AUC, active:
Br[C@@H]1CC[C@@H](Br)[C@@H](Br)CC[C@@H](Br)[C@@H](Br)CC[C@H]1Br 0.521
O.O=C(Nc1ccc(Cl)c(Cl)c1)Nc1cc(Cl)ccc1Oc1ccc(Cl)cc1S(=O)(=O)[O-].[Na+] 0.478
